# Bioassay records: PubChem, Sanford-Burnham Center for Chemical Genomics
# Peg3 prom inh – reduces Peg3 promoter-driven luciferase expression in HeLa. HeLa PEG-Prom luciferase reporter, luminescence, overnight. inhibition, % at 20 µM. 360,000 tested, 1.7% active. AID 588405;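 active = inhibition of at least 50% at 20 µM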
# TWEAK-Fn14 inh – TWEAK-Fn14 signaling inhibition; AID 1159606; inhibition, % at 10 µM; 360,000 tested, 2% active; TWEAK-stimulated Fn14 reporter cells, luciferase luminescence, 8 h; in the data active = inhibition above about 50%
# CF NFkB block – cystic fibrosis NF-kB activation inhibition | KKLEB NF-kB-GFP reporter, PAF-induced, GFP fluorescence overnight | inhibition, % at 5 µM | 360,000 tested, 0.86% active | AID 588850;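 active = at least 50% inhibition at 5 µM, scaled per plate between neutral and stimulator controls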;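 note: PAF is a Pseudomonas aeruginosa culture filtrate used as stimulus; plate controls were PAF-stimulated DMSO wells for no effect and unstimulated DMSO wells for full effect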
# TROY signal inh – blocks TROY-dependent signaling in reporter cells; Q293 LMP1-TROYcd NF-kB luciferase reporter, 4 h; inhibition, % at 10 µM; AID 1347056; 360,000 tested, 0.98% active;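 active = compounds whose plate-normalised and pattern-corrected inhibition of the luciferase reporter signal at the single screening dose is 50% or more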
# KKLEB cytotox – CF airway cell cytotoxicity counter-screen. 360,000 tested, 0.36% active. AID 602141. activity change (cytotoxicity), % at 5 µM. KKLEB CF airway cells viability, ATPlite luminescence, overnight; hits give low values; cells stimulated with P. aeruginosa culture filtrate;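 active = corrected activity change at or below -50% at 5 µM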
# HIF-2a block – HIF-2a inhibition | 360,000 tested, 0.72% active | 786-0 RCC cells HIF-2a reporter, luciferase luminescence, overnight | inhibition, % at 18.8 µM | AID 624352;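 active = inhibition of the luminescence signal of 40% or more relative to plate controls, in a single-dose primary screen at 18.75 µM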
# CF NFkB inh conf – CF NF-kB inhibition confirmation, single concentration; shares compounds with CF NFkB block; KKLEB CF airway cells, PAF-induced NF-kB-GFP fluorescence, overnight; inhibition, % at 5 µM; 1,300 tested, 64% active; in the data active = inhibition above about 40%;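 note: stimulus PAF is a Pseudomonas aeruginosa filtrate and not platelet activating factor; plate controls were DMSO wells with stimulus for no effect and unstimulated DMSO wells for full effect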
# The depositor's hits bear a star; · = not tested or not shown. Compounds with a hit are over-represented: about 4% of the library has one in this group of screens.
SMILES,Peg3 prom inh,TWEAK-Fn14 inh,CF NFkB block,TROY signal inh,KKLEB cytotox,HIF-2a block,CF NFkB inh conf
CCOc1ccc(C(C(=O)NC2CCCC2)N(C(=O)c2snc(C(N)=O)c2N)c2cccc(O)c2)cc1 (configuration not stated),53*,27,75*,13,-11,1,70*
CCN(CC)CCN(C(=O)CCS(=O)(=O)c1ccccc1)c1nc2cc3c(cc2s1)OCO3,31,21,53*,13,-7,12,3
N#CC(C#N)c1ccnc2ccccc12,10,59*,58*,43,-14,0,46*
O=C(COC(=O)c1ccc2ncsc2c1)Nc1ccc(OC(F)(F)F)cc1,-16,27,52*,-11,6,-21,16
CN(C(=O)COC(=O)c1nc(Cl)c(Cl)c(Cl)c1Cl)C1CCS(=O)(=O)C1 (configuration not stated),107*,94*,79*,57*,-46,40,-16
CC(=O)Nc1cccc(NS(=O)(=O)Cc2ccc(Cl)cc2)c1,11,-17,4,-10,5,6,·
CC(C)CCn1c(SCC(=O)N2CC(=O)Nc3ccccc32)nc2scc(-c3cccs3)c2c1=O,-4,15,-2,6,-1,6,·
COc1ccc(C2C3(C#N)C(N)=NC(OC)(OC)C23C#N)cc1 (configuration not stated),17,12,17,-1,-8,5,·
COCCCN=C1NN=C(c2cc(C)n(Cc3ccccc3Cl)c2C)CS1,-202,3,54*,-3,-14,-76,60*
O=c1oc2ccccc2cc1-c1ccc(O)cc1,-223,-70,4,-98,-12,-197,·
Clc1ccc(-c2csc3ncnc(N4CCc5ccccc5C4)c23)cc1,35,78*,55*,55*,-12,36,46*
C=CC[C@]12CC=CC(=O)[C@@]1(O)O[C@H](c1ccc(OC)c(OC)c1)[C@H]2C,24,66*,62*,-24,-19,38,58*
COc1cc(CN(C)c2ccc(S(=O)(=O)N3CCCC3)cn2)ccc1OC(F)F,8,2,54*,14,-13,11,55*
Cc1ccc(-n2cccc2/C=C2/C(=N)N3C(=NC2=O)SN=C3S(C)(=O)=O)cc1,-26,-19,16,32,-23,-42,·
Oc1ccc(Nc2ncnc3scc(-c4ccccc4)c23)cc1,15,63*,61*,33,-16,24,78*
C/C=C(\C)C(=O)O[C@@H]([C@H](O)c1cc2ccc(=O)oc2cc1OC)C(C)(C)O,-85,19,-8,-10,10,12,·
O=C1NC(=S)NC1=Cc1ccc(Cl)cc1Cl,-11,-6,7,-7,-4,-13,·
O=c1cc(-c2ccccc2)[nH]n1-c1ccccc1,12,1,58*,53*,-4,-23,32
COCOc1ccc(/C=C/C(=O)c2c(O)cc(OCOC)cc2OCOC)cc1,15,38,52*,-11,-20,-11,-16
O=C(Nc1ccc(OC(F)F)cc1)c1ncc(Cl)c(Cl)c1Cl,-20,-3,2,-17,4,3,·
CC(=O)Oc1c(C)c(C)c2c(c1C)CC[C@@](C)(CCC[C@H](C)CCC[C@H](C)CCCC(C)C)O2,6,-14,13,1,9,13,·
COc1ccc(-c2ccc(F)cc2)cc1[C@H]1[C@H]2C=CC[C@@H](C)[C@@H]2C(=O)N1Cc1ccccc1,16,-17,75*,-12,-2,11,35
O=c1[nH]c(-c2cccnc2)nc2sc(-c3ccccc3)cc12,-112,-11,11,-41,-9,-155,·
c1ccc2c(-c3ccc4nncn4c3)cncc2c1,6,78*,73*,40,3,5,89*
CC(C)(C)c1cc(N2CCOCC2)n2ncc(-c3ccc(Cl)cc3)c2n1,-58,-18,16,-21,-6,-104,·
SMILES,Peg3 prom inh,TWEAK-Fn14 inh,CF NFkB block,TROY signal inh,KKLEB cytotox,HIF-2a block,CF NFkB inh conf
Cc1ccc(-c2n[nH]c(=S)n2/N=C/c2ccncc2)cc1,-6,72*,56*,27,-17,17,85*
COc1cc2c(cc1NC(=O)CN1CCN(S(=O)(=O)c3ccccc3F)CC1)oc1ccccc12,30,-36,55*,2,-40,10,41*
COc1c(C)cc(S(=O)(=O)NCCN2CCOCC2)c(C)c1C,2,6,-1,-11,11,16,·
COc1cccc(-c2c(C(=O)N/N=C/c3sccc3C)nnn2-c2nonc2N)c1,39,18,50*,16,-10,20,35
COc1ccc(NC(=O)n2ncc3cc(Cl)ccc32)cc1OC,-201,-27,8,-5,1,-210,·
COc1ccc(-n2ncc3c(N4CCN(Cc5ccccc5)CC4)ncnc32)cc1,103*,81*,66*,61*,6,-215,74*
Cc1ccc(C(=O)N(C)CC(=O)Nc2ccc(Cl)c(C(F)(F)F)c2)cc1S(=O)(=O)N1CCCCC1,27,16,16,30,-32,11,·
COc1ccccc1NC(=S)N1CCCCCC1,12,2,-17,5,-5,0,·
O=C(CN1CCOCC1)Nc1nc(-c2ccccc2)cs1,-30,23,-11,5,1,-20,·
Cc1cccc(N(C)C(=O)CCS(=O)(=O)c2cc3c(cc2Cl)NC(=O)CO3)c1,-10,-2,-6,12,14,18,·
O=C(O)CC1(CC(=O)Nc2nccs2)CCCCC1,-7,-13,-16,-12,9,5,·
O=C(Nc1cccc(-c2cnc3ccccc3n2)c1)c1cccc(NC(=O)c2ccco2)c1,46,55*,67*,14,-10,-69,108*
COc1ccc(NC(=O)Nc2cccc(F)c2)c(OC)c1,-143,0,-1,-70,-2,-155,·
O=C(/C=C/c1ccccc1[N+](=O)[O-])N1CCOCC1,11,19,70*,-15,-44,19,-2
Cc1ccccc1N1C(=O)c2cc(S(N)(=O)=O)c(Cl)cc2NC1C (configuration not stated),4,-5,-6,3,-11,0,·
Cc1ccc(NS(=O)(=O)c2cccc3cccnc23)c(Cl)c1,17,-1,-1,0,-11,6,·
COc1cc(/C=N/Nc2ccc(Cl)c(C(=O)O)c2)ccc1OC(=O)c1ccccc1F,-9,-11,-8,-46,-2,-4,·
CCOC(=O)c1ccc2c(c1)nc(SC/C(O)=C(\C#N)c1nc3ccccc3[nH]1)n2CC,6,-5,66*,5,-38,-29,59*
